The record followed here is PubChem BioAssay.

The structures appear in SMILES notation. Active and inactive are the calls of the source.

The nature of test [1]: small molecules captured by biotinylated probe aFSTL3 – biochemical, small-molecule microarray, fluorescence 635/667, stem cell growth factor project, primary screen (AID 1064).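 Note: measures binding of the biotinylated anti-FSTL3 antibody to printed compounds.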 The conditions noted are these: higher = more signal.
Test [2] in a line: binders from COS7 lysate, DM2A8 probe, primary screen, torsin A project, cell lysate, small-molecule microarray, fluorescence 635/667 (AID 1065). The following applies: higher = more signal, COS7 lysate expressing mutant human TOR1A.
A short description of test [3]: small molecules captured by biotinylated probe aFGF2 – biochemical, small-molecule microarray, fluorescence 635/667, stem cell growth factor project, primary screen (AID 1067).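 Note: measures binding of biotinylated aFGF2 protein to printed compounds on slides; z-score merges feature fluorescence and signal-to-noise across triplicate slides.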 The conditions noted are these: higher = more signal.
Test [4] can be described thus: small molecules captured by biotinylated probe aFGF10 – biochemical, small-molecule microarray, fluorescence 635/667, stem cell growth factor project, primary screen (AID 1071).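 Note: score merges 667 nm spot intensity and signal to noise from triplicate slides.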 The following applies: higher = more signal.
For test [5], the target named is Neurogenic locus notch homolog protein 2 (Homo sapiens) (UniProt Q04721). Briefly: small molecules binding Notch2 protein – biochemical, small-molecule microarray, 635 nm fluorescence, stem cell growth factors, primary screen (AID 1073). The following applies: higher = more signal.
Test [6] addresses Pro-neuregulin-1, membrane-bound isoform (Homo sapiens) (UniProt Q02297). Nature of the test: small molecules binding neuregulin-1 protein – biochemical, small-molecule microarray, fluorescence 635/667, psychiatric disease protein project, primary screen (AID 1075).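 Note: score combines 667 nm spot fluorescence with signal to noise.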 The conditions noted are these: NRG1 binding, 635 nm fluorescence, higher = more signal.
Test [7] deals with Neuregulin-1 EGF-like domain. Briefly: small molecules binding NRG1 EGF domain – biochemical, small-molecule microarray, 635 nm fluorescence, primary screen (AID 1081).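 Note: binding of the protein to compounds printed on small-molecule microarray slides.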 The conditions noted are these: higher = more signal.
A short description of test [8]: FRG1 expression reporter modulators in myotubes – cell-based, C2C12 myotubes, firefly/Renilla luciferase, luminescence, FRG1 inhibition for FSHD, primary screen (AID 1084). The following applies: FRG1 promoter luciferase, higher = more signal, called active from +8 up or from −8 down.
A short description of test [9]: small molecules captured by biotinylated probe aFST – biochemical, small-molecule microarray, fluorescence 635/667, stem cell growth factor project, primary screen (AID 1086).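 Note: score merges 667 nm fluorescence with signal-to-noise of each printed compound spot.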 The following applies: higher = more signal.
A short description of test [10]: binders of probe aHhip on microarray, primary screen, stem cell growth factor project, biochemical, small-molecule microarray, fluorescence 635/667 (AID 1087).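 Note: score merges spot fluorescence at 667nm with spot signal to noise ratio.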 The following applies: higher = more signal.
Test [11] has as its system PRMT1 (protein arginine N-methyltransferase 1). Nature of the test: small molecules binding arginine methyltransferase PRMT1 – biochemical, small-molecule microarray, 635 nm fluorescence, primary screen (AID 1088).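 Note: binding of Prmt1 protein to compounds spotted on small-molecule microarray slides.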 The following applies: higher = more signal.
A short description of test [12]: growth effects on S. cerevisiae YJM789 – YJM789 clinical isolate, OD600, 24 h, basal, primary screen (AID 1089).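 Note: growth of clinical yeast isolate S. cerevisiae YJM 789 seeded 1000 cells per well; test concentration not given here.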 The conditions noted are these: higher = more signal, called active from +8 up or from −8 down.
The nature of test [13]: S. pombe growth modifiers, basal conditions – strain 972, OD600, 24 h, no modulator, primary screen (AID 1090).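 Note: basal condition with compound alone and no growth modifier present; test concentration not given here.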 The conditions noted are these: S. pombe 972 growth, higher = more signal, called active from +8 up or from −8 down.
Test [14] in a line: budding yeast growth modifiers under rapamycin – strain BY4716, OD600, 96 h, primary screen (AID 1091). Note: test concentration not given here. The following applies: S. cerevisiae BY4716 + rapamycin, higher = more signal, called active from +8 up or from −8 down.
For test [15], the target named is Torsin-1A-interacting protein 2 (Homo sapiens) (UniProt Q8NFQ8). Nature of the test: small molecules binding lysate-expressed LULL1 – cell lysate, human LULL1 lysate, 635/667 nm fluorescence, primary screen (AID 1092).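 Note: probe is lysate of COS7 cells overexpressing human LULL1; score merges per-feature 667 nm fluorescence with signal-to-noise.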 The following applies: small-molecule microarray, hLULL1 lysate binding, 635 nm fluorescence; higher = more signal.
Chain of Torsin-1A-interacting protein 2 (Homo sapiens) (Q8NFQ8 whole entry, looked up): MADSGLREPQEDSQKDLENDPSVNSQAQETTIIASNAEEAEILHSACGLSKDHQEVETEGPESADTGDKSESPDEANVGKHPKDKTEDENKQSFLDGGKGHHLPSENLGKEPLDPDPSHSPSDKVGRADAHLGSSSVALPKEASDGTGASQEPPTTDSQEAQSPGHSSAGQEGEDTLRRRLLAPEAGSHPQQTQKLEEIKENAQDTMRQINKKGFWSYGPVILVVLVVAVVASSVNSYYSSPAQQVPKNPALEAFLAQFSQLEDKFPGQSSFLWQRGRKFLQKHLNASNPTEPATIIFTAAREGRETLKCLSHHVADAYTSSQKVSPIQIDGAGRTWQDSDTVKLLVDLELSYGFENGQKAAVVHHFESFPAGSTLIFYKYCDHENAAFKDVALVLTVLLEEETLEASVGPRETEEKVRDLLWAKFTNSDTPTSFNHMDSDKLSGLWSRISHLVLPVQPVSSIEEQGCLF
A short description of test [16]: optical density change of DRC41 E. coli – strain DRC41, OD650, 24 h, E. coli filamentation project, primary screen (AID 1093).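 Note: MC1000 strain lacking acrAB efflux and sulA so SOS filamentation is blocked; test concentration not given here.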 The conditions noted are these: E. coli DRC41 growth, higher = more signal, called active from +8 up or from −8 down.
Test [17] can be described thus: probe aLefty2 binding to arrayed compounds – biochemical, biotinylated probe, 635/667 nm fluorescence, primary screen (AID 1094).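 Note: score merges spot fluorescence near 667 nm with spot signal-to-noise ratio.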 The conditions noted are these: small-molecule microarray, higher = more signal.
Test [18] deals with Noggin (protein binding on small-molecule microarray). Briefly: small molecules binding Noggin protein – biochemical, 635/667 nm fluorescence, primary screen (AID 1095).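 Note: score merges 667 nm feature fluorescence with signal to noise over triplicate slides.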 The following applies: 635 nm fluorescence, higher = more signal.
In test [19] the target is Neurogenic locus notch homolog protein 3 (Homo sapiens) (UniProt Q9UM47). Briefly: small molecules binding NOTCH3 protein – biochemical, 635/667 nm fluorescence, primary screen (AID 1096). The following applies: small-molecule microarray, 635 nm fluorescence, higher = more signal.
Chain of Neurogenic locus notch homolog protein 3 (Homo sapiens) (Q9UM47 whole entry, looked up): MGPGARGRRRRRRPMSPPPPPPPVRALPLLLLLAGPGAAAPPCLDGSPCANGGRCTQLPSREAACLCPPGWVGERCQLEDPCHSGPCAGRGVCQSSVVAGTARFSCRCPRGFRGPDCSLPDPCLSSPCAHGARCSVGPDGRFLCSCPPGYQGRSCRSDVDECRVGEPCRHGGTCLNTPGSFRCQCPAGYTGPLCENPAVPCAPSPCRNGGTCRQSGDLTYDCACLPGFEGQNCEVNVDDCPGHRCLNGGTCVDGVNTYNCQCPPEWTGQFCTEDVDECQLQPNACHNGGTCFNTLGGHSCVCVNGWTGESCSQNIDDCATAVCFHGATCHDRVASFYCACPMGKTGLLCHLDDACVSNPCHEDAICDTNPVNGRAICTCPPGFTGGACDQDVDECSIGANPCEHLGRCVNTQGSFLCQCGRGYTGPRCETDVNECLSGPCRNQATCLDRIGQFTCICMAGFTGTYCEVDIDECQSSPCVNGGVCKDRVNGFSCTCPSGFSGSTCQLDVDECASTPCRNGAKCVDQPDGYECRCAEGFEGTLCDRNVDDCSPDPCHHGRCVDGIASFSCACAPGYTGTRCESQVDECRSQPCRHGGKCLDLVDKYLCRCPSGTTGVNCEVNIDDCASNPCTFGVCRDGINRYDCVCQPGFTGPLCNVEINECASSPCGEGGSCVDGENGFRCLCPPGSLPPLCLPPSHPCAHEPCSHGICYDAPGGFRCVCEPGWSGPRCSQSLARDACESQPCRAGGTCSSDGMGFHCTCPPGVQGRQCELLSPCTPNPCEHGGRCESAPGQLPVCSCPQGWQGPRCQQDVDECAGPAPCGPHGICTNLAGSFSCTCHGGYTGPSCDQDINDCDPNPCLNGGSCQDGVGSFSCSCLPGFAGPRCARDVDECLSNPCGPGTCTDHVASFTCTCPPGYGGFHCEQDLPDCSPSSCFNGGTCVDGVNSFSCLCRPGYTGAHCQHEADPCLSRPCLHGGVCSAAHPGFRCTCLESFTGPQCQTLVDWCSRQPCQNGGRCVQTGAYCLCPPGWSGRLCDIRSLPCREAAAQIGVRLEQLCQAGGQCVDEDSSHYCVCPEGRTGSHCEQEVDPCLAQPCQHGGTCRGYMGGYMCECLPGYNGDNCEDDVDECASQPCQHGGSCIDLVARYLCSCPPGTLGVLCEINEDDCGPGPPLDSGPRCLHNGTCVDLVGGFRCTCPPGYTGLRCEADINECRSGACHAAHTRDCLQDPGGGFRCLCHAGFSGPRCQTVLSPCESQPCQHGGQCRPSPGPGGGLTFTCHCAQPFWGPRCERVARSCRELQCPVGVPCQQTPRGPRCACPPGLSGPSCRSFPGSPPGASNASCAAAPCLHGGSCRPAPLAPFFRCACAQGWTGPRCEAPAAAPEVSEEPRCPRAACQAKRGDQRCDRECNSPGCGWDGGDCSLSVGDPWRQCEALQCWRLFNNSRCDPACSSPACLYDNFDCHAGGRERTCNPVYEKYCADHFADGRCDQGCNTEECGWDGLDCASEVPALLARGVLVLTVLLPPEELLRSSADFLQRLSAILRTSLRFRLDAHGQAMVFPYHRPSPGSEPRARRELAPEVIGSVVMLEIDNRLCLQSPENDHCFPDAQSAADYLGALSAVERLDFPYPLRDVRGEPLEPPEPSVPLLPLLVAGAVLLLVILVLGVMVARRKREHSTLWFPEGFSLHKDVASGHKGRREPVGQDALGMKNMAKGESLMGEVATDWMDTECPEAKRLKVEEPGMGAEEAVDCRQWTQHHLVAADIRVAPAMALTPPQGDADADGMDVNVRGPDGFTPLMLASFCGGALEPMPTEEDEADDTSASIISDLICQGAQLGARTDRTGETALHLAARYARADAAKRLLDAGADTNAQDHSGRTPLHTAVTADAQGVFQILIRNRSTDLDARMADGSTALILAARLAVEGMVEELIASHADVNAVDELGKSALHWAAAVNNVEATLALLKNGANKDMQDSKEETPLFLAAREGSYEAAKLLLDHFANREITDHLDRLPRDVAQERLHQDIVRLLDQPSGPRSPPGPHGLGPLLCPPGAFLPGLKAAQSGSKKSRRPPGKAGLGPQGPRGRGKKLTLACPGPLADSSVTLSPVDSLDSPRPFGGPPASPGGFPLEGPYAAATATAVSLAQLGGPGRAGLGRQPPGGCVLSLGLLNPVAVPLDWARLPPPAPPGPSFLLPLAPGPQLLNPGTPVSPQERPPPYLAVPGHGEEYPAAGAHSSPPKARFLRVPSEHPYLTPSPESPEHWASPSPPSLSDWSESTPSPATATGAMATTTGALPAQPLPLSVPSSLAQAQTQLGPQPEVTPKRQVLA
The nature of test [20]: probe aEGFR binding to arrayed compounds – biochemical, biotinylated probe, 635/667 nm fluorescence, primary screen (AID 1097).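 Note: probe is a biotinylated anti-EGFR antibody binding compounds printed on slides; score combines fluorescence near 667 nm and signal to noise of each spot.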 The following applies: small-molecule microarray, higher = more signal.

Chain of Pro-neuregulin-1, membrane-bound isoform (Homo sapiens) (Q02297 whole entry, looked up, the tested form may be a part, canonical isoform): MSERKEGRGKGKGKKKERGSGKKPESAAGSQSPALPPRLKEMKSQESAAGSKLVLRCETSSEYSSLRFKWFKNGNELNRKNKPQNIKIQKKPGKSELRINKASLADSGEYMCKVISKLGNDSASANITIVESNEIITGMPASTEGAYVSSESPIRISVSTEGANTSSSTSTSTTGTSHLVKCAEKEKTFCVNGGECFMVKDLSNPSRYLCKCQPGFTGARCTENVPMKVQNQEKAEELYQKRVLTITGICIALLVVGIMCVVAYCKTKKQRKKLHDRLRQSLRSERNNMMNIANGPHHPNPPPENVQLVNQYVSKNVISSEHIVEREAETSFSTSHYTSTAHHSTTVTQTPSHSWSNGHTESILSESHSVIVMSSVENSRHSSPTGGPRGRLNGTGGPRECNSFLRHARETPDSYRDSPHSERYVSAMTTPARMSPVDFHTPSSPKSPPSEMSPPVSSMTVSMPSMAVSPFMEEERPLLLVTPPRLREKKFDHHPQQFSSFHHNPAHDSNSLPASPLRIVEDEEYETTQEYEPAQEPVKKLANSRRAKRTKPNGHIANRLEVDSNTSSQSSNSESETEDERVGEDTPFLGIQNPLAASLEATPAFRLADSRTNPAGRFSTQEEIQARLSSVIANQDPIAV

On to `C[C@@H]1CC[C@@H](C(=O)O)N[C@H]1c1cccc(N2CCOCC2)c1`, for which the composite z-score in [1] was -0.406; in test [2], 0.179; in [3] it was -0.0428; in test [4], 0.268; in [5] it was 0.887; in test [6], 0.0719. In addition, the composite z-score in [7] was 0.251; in test [9], 0.253; in test [10], -0.134; in test [11], -0.618; in test [15], 0.879; in test [17] it was -0.106. The figures for the composite z-score in test [18], in test [19] and in test [20] were 0.377, 0.597 and -0.106, respectively. The z-score is -1.79 (inactive) in test [8]; 0.395 (inactive) in test [12]; -0.623 (inactive) in [13]; -0.591 (inactive) in test [14]; 1.64 (inactive) in test [16].

On to `CON=C(C)CCC(=O)OC[C@H]1O[C@H](C#Cc2ccccc2)C=C[C@@H]1Oc1ccc(C)cc1`, for which the composite z-score is -0.453 in test [1]; -0.172 in [2]; -0.0563 in [3]; 0.33 in [4]; -0.598 in test [5]; 0.108 in test [6]. For the same molecule, the composite z-score was 0.394 in [7]; 0.423 in [9]; 0.0854 in test [10]; 1.06 in [11]; 0.756 in test [15]; -0.143 in test [17]. Also, the composite z-score is 0.351 in [18], 0.326 in test [19] and -0.0363 in [20]. In addition, the z-score in test [8] is -0.127 (inactive); in [12] it was 1.42 (inactive); in test [13], -14.2 (active); in test [14] it was 1.52 (inactive); in test [16] it was 0.149 (inactive).

In the case of `CC(CCN1CCCCc2nc(C)c(C)cc21)=NO[C@@H](C)c1cc(-c2c(C)cc(C)cc2C)no1`, the composite z-score in test [1] is -0.0105; in test [2] it was -0.454; in [3], -0.232; in test [4] it was -0.33; in [5] it was -1.93; in test [6] it was 0.0782. Moreover, the composite z-score in [7] is -0.246; in test [9], -0.689; in test [10], -0.134; in test [11], 0.0804; in [15] it was -0.745; in test [17], -0.126. In addition, the composite z-score in test [18] was -0.0547; in [19], -1.55; in test [20], -0.343. Further, the z-score is -1.49 (inactive) in [8]; -1.73 (inactive) in test [12]; -10.2 (active) in test [13]; -0.199 (inactive) in [14]; 0.486 (inactive) in [16].

Consider `CC(C)(C)N1C(=O)[C@H]2[C@H]3[C@H](O)[C@H](O)CC(=NOC[C@@H](O)COCc4ccco4)[C@@H]3CC[C@H]2C1=O`, for which the composite z-score in test [1] is 0.812; in [2], 0.152; in test [3], -0.0193; in test [4] it was 0.112; in [5], 0.0503; in test [6], -0.0263. The composite z-score in test [7] is -0.214; in [9] it was -0.0115; in [10], -0.0994; in [11], -0.424; in test [15] it was -0.238; in [17], 0.16. The composite z-score is 0.0106 in test [18], -0.589 in test [19] and -0.141 in test [20]. Also, the z-score in test [8] is 0.528 (inactive); in test [12], -0.0093 (inactive); in [13] it was 0.257 (inactive); in test [14] it was 0.498 (inactive); in test [16], 0.635 (inactive).

For `CO[C@H]1COC(=O)CCC[C@H](C)[C@@H](OC)COC(=O)CC=C[C@@H]1C`, the composite z-score is -0.673 in test [1]; 0.929 in test [2]; -0.122 in test [3]; 0.227 in test [4]; 0.0458 in test [5]; -0.21 in test [6]. Further, the composite z-score is -0.179 in [7]; -0.106 in test [9]; -0.0237 in [10]; 0.411 in [11]; -0.355 in test [15]; -0.0448 in [17]. Moreover, the composite z-score is 0.409 in test [18], 0.0682 in test [19] and -0.0405 in test [20]. Also, the z-score is -0.0314 (inactive) in [8]; 0.0303 (inactive) in [12]; 0.197 (inactive) in test [13]; -1.08 (inactive) in test [14]; 0.556 (inactive) in test [16].

Regarding `C=CC[C@@H]1C=C[C@H](ON=CC[C@@H]2C=C[C@H](OC(C)=O)[C@@H](COC(C)=O)O2)[C@@H](CO)O1`, the composite z-score was -0.256 in test [1]; 0.52 in test [2]; -0.0864 in test [3]; 0.75 in [4]; 1.12 in test [5]; 1.06 in test [6]. The composite z-score was 1.11 in test [7]; 1.06 in test [9]; -0.314 in [10]; 1.26 in [11]; 1.3 in test [15]; 0.235 in test [17]. In addition, the composite z-score in test [18] came out at 0.984; in test [19] it was 1.05; in test [20], 0.169. The z-score in test [8] was 0.411 (inactive); in test [12] it was 0.953 (inactive); in test [13], 0.489 (inactive); in [14], 0.476 (inactive); in [16], 0.558 (inactive).

Regarding `O=C1C[C@@H](O)[C@@H](O)[C@@H]2[C@@H]3C(=O)N(Cc4ccccc4)C(=O)[C@@H]3CC[C@H]12`, the composite z-score in test [1] was -0.344; in test [2], 0.49; in test [3], -0.129; in test [4], 0.339; in test [5] it was 0.438; in [6], 0.235. The composite z-score was 0.632 in test [7]; 0.256 in test [9]; 0.0053 in test [10]; -0.326 in [11]; -0.14 in [15]; -0.107 in test [17]. Besides, the composite z-score in [18] was 0.497; in [19], 0.545; in test [20], -0.0171. For the same molecule, the z-score in [8] was -0.725 (inactive); in [12] it was 0.179 (inactive); in test [13] it was -0.253 (inactive); in test [14], -0.138 (inactive); in test [16], -0.188 (inactive).
